The supplement of paper PMC4894684
Where a name gives a salt, the structure may show the parent alone. ± gives the standard deviation of the averaged measurements.

Tested on: Toxoplasma gondii RH (in HFF)
Assay: parasite growth relative to the screen mean (all compounds = 100%); higher = less inhibition of parasite growth
Settings: 5 µM; 72 h; oxygen 21 %
In short: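 Parasite growth was reported relative to the screen mean. In that scale, the mean of all compounds equals 100%, and values are averaged over two screens. Compounds from 10 mM DMSO stocks were pin-transferred to 5 µM final onto confluent human foreskin fibroblasts in 96-well plates, infected within 2 h with RH β-Gal–GFP Toxoplasma (MOI 1:5) and grown 72 h at 21% O2, with parasite number read by a CPRG β-Gal assay against in-plate standard curves. Uninfected host-cell viability was checked with CellTiter-Blue.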

SMILES: O=C1NC(=O)c2cc(Nc3ccccc3)c(Nc3ccccc3)cc21
- parasite growth: 176 ± 43%

SMILES: COC(=O)C[C@](O)(CCCC(C)(C)O)C(=O)O[C@@H]1C(OC)=C[C@]23CCCN2CCc2cc4c(cc2[C@H]13)OCO4 [Homoharringtonine]
- parasite growth: < 0%

SMILES: CNCCC(Oc1ccccc1OC)c1ccccc1 (stereo not given) [Nisoxetine hydrochloride]
- parasite growth: 67 ± 20%

SMILES: N=C(N)SCCc1c[nH]cn1 [Imetit dihydrobromide]
- parasite growth: 91.9 ± 21%

SMILES: OCC1OC(n2cnc3c(NC4CCCC4)nc(Cl)nc32)C(O)C1O (stereo not given) [2-Chloro-N6-cyclopentyladenosine]
- parasite growth: 138 ± 11%

SMILES: CNCCC(Oc1ccc(C(F)(F)F)cc1)c1ccccc1 (stereo not given) [Fluoxetine hydrochloride]
- parasite growth: 20.9 ± 8.2%

SMILES: Cn1cccc1/C=C1\C(=O)NC(=O)c2ccccc21
- parasite growth: 121 ± 6.4%

SMILES: O=c1cc(N2CCOCC2)oc2c1ccc1ccccc12
- parasite growth: 89.2 ± 2.4%

SMILES: N[C@@H](C(=O)O)c1ccc(C(=O)O)c(C(=O)O)c1
- parasite growth: 117 ± 7.7%

SMILES: Cc1ccc(/C=N/NC(=O)c2ccccc2Oc2ccccc2)o1
- parasite growth: 72.7 ± 4.9%

SMILES: CCN1CCC[C@H]1CNC(=O)c1cc(S(N)(=O)=O)ccc1OC [(S)-(-)-Sulpiride]
- parasite growth: 93.2 ± 3.8%

SMILES: COc1ccc(CN2C(=O)C(=O)c3cc(OC(F)(F)F)ccc32)cc1
- parasite growth: 68.6 ± 14%

SMILES: CC(C)C[C@H](NC(=O)[C@@H](O)[C@H](N)Cc1ccccc1)C(=O)O [Bestatin]
- parasite growth: 136 ± 6.9%

SMILES: NC[C@@H]1O[C@H](C23CC4CC(CC(C4)C2)C3)Cc2c1ccc(O)c2O
- parasite growth: 89.5 ± 18%

SMILES: OCC(CO)N[C@H]1C[C@](O)(CO)[C@@H](O)[C@H](O)[C@H]1O [Voglibose]
- parasite growth: 68.07 ± 0.24%

SMILES: CC(=O)Nc1ccc(O)cc1 [Acetaminophen]
- parasite growth: 105 ± 2.7%

SMILES: COc1ccc(Nc2nccc(NCCO)n2)cc1 [Cardiogenol C hydrochloride]
- parasite growth: 122 ± 4.2%

SMILES: N#Cc1ccc(NCCNCC(=O)N2CCC[C@H]2C#N)nc1 [NVP DPP 728 dihydrochloride]
- parasite growth: 81.5 ± 3.9%

SMILES: O=C(O)c1c(Sc2ccccc2)c2cc(Cl)ccc2n1Cc1ccc(Cl)cc1
- parasite growth: 88.5 ± 6.7%

SMILES: COc1cc([C@@H]2c3cc4c(cc3[C@@H](O[C@@H]3O[C@@H]5CO[C@@H](C)O[C@H]5[C@H](O)[C@H]3O)[C@H]3COC(=O)[C@H]23)OCO4)cc(OC)c1O [Etoposide]
- parasite growth: 77.2 ± 18%

SMILES: Oc1ccc(-c2nc3cc(O)cc(Br)c3o2)cc1
- parasite growth: 134 ± 20%

SMILES: CN(C)c1ccc(/C=C2/C(=O)Nc3ccccc32)cc1
- parasite growth: 124 ± 26%

SMILES: N[C@@H](Cc1cc(-c2ccc(Cl)cc2Cl)cc(CP(=O)(O)O)c1O)C(=O)O
- parasite growth: 127 ± 26%

SMILES: CC(C)C(=O)c1c(C(C)C)nn2ccccc12 [Ibudilast]
- parasite growth: 75.7 ± 12%

SMILES: CN(C)C(=O)C(=O)c1cn(C)c2cc(Cl)c(C(=O)N3CCC(Cc4ccc(F)cc4)CC3)cc12
- parasite growth: 140 ± 28%

SMILES: Cc1c(NC(=O)N2CCOCC2)ccc2c1c1ccccc1n2C(C)C
- parasite growth: 144 ± 4.9%

SMILES: O=C1CC2(CCCC2)CC(=O)N1CCCCNCC1COc2ccccc2O1 (stereo not given)
- parasite growth: 156 ± 5.8%

SMILES: CCCCCCCC/C=C\CCCCCCCC(=O)NCCO [Oleylethanolamide]
- parasite growth: 135 ± 21%

SMILES: O=C1CC2(CCCC2)CC(=O)N1CCNCC1COc2ccccc2O1 (stereo not given)
- parasite growth: 152 ± 13%

SMILES: O=C(C=Cc1ccccc1)NC(NC(=S)Nc1ccc(Cl)cc1)C(Cl)(Cl)Cl (stereo not given)
- parasite growth: 34.8 ± 9.4%

SMILES: Nc1nc2ccc(OC(F)(F)F)cc2s1 [Riluzole hydrochloride]
- parasite growth: 88.1 ± 11%

SMILES: Brc1c(NC2=NCCN2)ccc2nccnc12 [UK 14,304 tartrate]
- parasite growth: 101 ± 27%

SMILES: Nc1nc2c(nc(Br)n2[C@@H]2O[C@@H]3COP(=O)(O)O[C@H]3[C@H]2O)c(=O)[nH]1 [8-Bromo-cGMP, sodium salt]
- parasite growth: 133 ± 26%

SMILES: CN(C)CCCSC(=N)N [Dimaprit dihydrochloride]
- parasite growth: 73.36 ± 0.62%

SMILES: CC(=O)N1CCN(C)CC1 [1-Acetyl-4-methylpiperazine hydrochloride]
- parasite growth: 109 ± 40%

SMILES: O=C1c2ccccc2C(Cc2ccnc(F)c2)(Cc2ccnc(F)c2)c2ccccc21
- parasite growth: 102 ± 14%

SMILES: CC(C)c1ccccc1S(=O)(=O)c1cc(N)c2ncccc2c1[N+](=O)[O-]
- parasite growth: 88.4 ± 2.1%

SMILES: COc1ccc2c(c1OC)C(=O)O[C@@H]2[C@H]1c2c(cc3c(c2OC)OCO3)CCN1C [Noscapine hydrochloride]
- parasite growth: 129 ± 27%

SMILES: O=C(O)C(=O)O.[NH-][C@@H]1CCCC[C@H]1[NH-].[Pt+2] [Oxaliplatin]
- parasite growth: 143 ± 2.5%

SMILES: Nc1nc2c(ccc3ccccc32)s1
- parasite growth: 158 ± 11%

SMILES: COc1cccc(OC)c1OCCNCC1COc2ccccc2O1 (stereo not given) [WB 4101 hydrochloride]
- parasite growth: 93.3 ± 33%

SMILES: CCCc1c(OCC(O)COc2ccc3c(=O)cc(C(=O)O)oc3c2CCC)ccc(C(C)=O)c1O (stereo not given)
- parasite growth: 96.9 ± 7.1%

SMILES: Oc1cc2c(cc1O)CN(C(=S)NCCc1ccc(Cl)cc1)CCC2 [Capsazepine]
- parasite growth: 150 ± 30%

SMILES: CC1(COc2ccc(CC3SC(=O)NC3=O)cc2)CCCCC1 (stereo not given) [Ciglitazone]
- parasite growth: 100 ± 22%

SMILES: Cc1cccc(Nc2cc(Cl)nc(SCC(=O)O)n2)c1C
- parasite growth: 108.5 ± 0.57%
